# Assay outcomes (PubChem)
# ugtP null kill: kills S. aureus RN4220 lacking UgtP; S. aureus RN4220 ugtP deletion, OD600 growth, 16 h; growth inhibition, % (test concentration not listed); actives 0.54% (n = 330,000); AID 1259309; in the data active means growth inhibition above about 68%;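 further: plate controls were untreated wells for no effect and antibiotic for full effect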
# DUSP3 inh: DUSP3 (human) phosphatase inhibition | recombinant VHR phosphatase, pNPP absorbance | inhibition, % at 13.3 µM | actives 0.52% (n = 290,000) | AID 1654; in the data active means inhibition above about 50%
# Target sequence (P51452 whole entry, looked up): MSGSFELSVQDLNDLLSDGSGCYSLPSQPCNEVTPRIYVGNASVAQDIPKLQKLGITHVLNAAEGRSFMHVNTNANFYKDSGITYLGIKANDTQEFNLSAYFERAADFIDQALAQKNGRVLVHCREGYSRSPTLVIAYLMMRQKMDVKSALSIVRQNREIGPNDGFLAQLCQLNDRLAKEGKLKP
# BJeLR lethal: kills HRASV12-expressing BJeLR cells; BJeLR (HRASV12) viability, CellTiter-Glo ATP luminescence, 48 h; inhibition, % (no concentration beside the values); actives 0.17% (n = 300,000); in the data active means inhibition above about 50%
# RN4220 kill: kills Staphylococcus aureus RN4220 | S. aureus RN4220 growth, OD600, 16 h | inhibition, % (test concentration not listed) | actives 0.33% (n = 330,000) | AID 1259311; in the data active means inhibition above about 85%;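 further: plate controls were untreated cells for no effect and reference antibiotic for full effect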
# 3CLpro inhibitor: SARS-CoV 3CLpro protease inhibition; actives 0.14% (n = 290,000); recombinant SARS-CoV 3CLpro, quenched FRET peptide cleavage; AID 1706; inhibition, % at 6 µM; in the data active means inhibition above about 12%
# PrPC TRFRET: cell surface PrPC inhibition, primary TR-FRET screen; TR-FRET read-out; actives 0.43% (n = 370,000); inhibition, % at 13.8 µM; P04156; in the data active means inhibition above about 24%; further: 0% = median of the test wells and 100% = reference compound wells
# Starred values were filed as active, the others as inactive; . = no result given. Most compounds without a hit are left out; they make up all but 1.4% or so of the library.
SMILES,ugtP null kill,DUSP3 inh,BJeLR lethal,RN4220 kill,3CLpro inhibitor,PrPC TRFRET
N#Cc1ccc(C23CC4(C2)C(CN(Cc2ccc(C(F)(F)F)cc2)C4c2ccccc2)C3c2ccc(Cl)nc2)cc1 (centres undefined),0.5,.,.,-2.4,.,.
O=c1[nH]c(CN2CCN(C/C=C/c3ccccc3)CC2)nc2cc(Cl)ccc12,1.6,54.3*,7.6,4.6,-7.1,-4.9
CC(C)C(CO)NC(=O)c1ccc2c3n(nc2c1)-c1ccccc1CO3 (centres undefined),5.1,.,.,4.6,.,.
COC(=O)C[C@](O)(CCCC(C)(C)O)C(=O)O[C@@H]1C(OC)=C[C@]23CCCN2CCc2cc4c(cc2[C@H]13)OCO4,.,.,92.0*,.,.,.
O=C(Nc1ccc(F)cc1)NC1(C(=O)NCc2ccc3c(c2)OCO3)CCCCC1,99.9*,16.1,-2.7,37.4,-0.6,4.8
COCCCNc1nc2c(c(=O)n(Cc3ccc(F)cc3)c(=O)n2C)n1C,1.4,.,8.4,2.8,-7.4,5.7
COc1ccc(C2CC(=O)C=C(c3cc(F)ccc3F)C2)cc1OC (centres undefined),-2.4,.,.,5.6,.,.
C=CCOC(=O)C1=CC(c2ccc(C(F)(F)F)cc2)CC(OCc2ccc(CO)cc2)O1 (centres undefined),6.1,.,.,0.8,.,.
CC(C)CC(=O)N1CC=CCC(c2ccc(Cl)cc2)N(Cc2ccc(Cl)cc2)C(=O)C1Cc1ccccc1 (centres undefined),-3.6,.,.,-9.2,.,.
CCNC(=O)CC1SC(=NN=C(C)c2ccccc2)NC1=O (centres undefined),-4.4,.,.,2.9,.,.
C=CCCC(Cc1ccc(F)cc1)C(=O)OC(CNC(=O)C(CC=C)CC(=O)NC(CO)Cc1ccccc1)c1ccccc1 (centres undefined),1.5,.,.,6.5,.,.
COc1ccc2c(c1)[C@H]1[C@H](CO2)[C@H](c2ccccc2)[C@]2(C)C(=O)Nc3ccc(C)cc3C(=O)N12,.,.,.,.,.,16.1
C=CCNC(=O)N1CCC(n2nccc2NC(=O)CCCc2ccccc2)CC1,1.9,55.6*,11.0,1.0,-1.0,-4.1
S=c1[nH]nc(-c2ccc3ccccc3n2)n1-c1cc(Cl)cc(Cl)c1,4.8,55.4*,-2.4,7.5,1.1,-1.5
CC1CCCN(S(=O)(=O)c2ccc(S(=O)(=O)N3CCCN(Cc4ccccc4)C3)cc2)C1 (centres undefined),-0.7,51.9*,6.4,2.7,.,5.6
CCOc1ccc(NS(=O)(=O)c2cc(NC(=O)c3ccc(C)cc3)ccc2Cl)cc1,85.0*,4.0,18.0,2.4,9.3,15.4
Cc1ccc(-c2c(C(=O)NN=Cc3sccc3C)nnn2-c2nonc2N)cc1,83.9,.,.,94.0*,.,.
CC1NC(=CC(=O)c2ccccc2)N(O)C1(C)C (centres undefined),6.5,.,.,2.0,.,.
O=C(NN=Cc1cccc(Oc2ccccc2)c1)c1ccccc1Br,99.0*,.,.,-2.9,.,.
CCOC(=O)c1c(S(=O)(=O)Nc2ccc(C)c(F)c2)c(C)n(C)c1C,-0.1,35.2,-4.9,-1.0,1.9,-5.9
O=c1cc2c(=O)oc3cc(O)c(O)oc3c2c(O)c1O,18.2,111.6*,23.4,7.8,0.4,-7.8
Cc1ccc(N/N=C2\CS(=O)(=O)N(C)c3ccsc32)cc1,.,-27.3,9.8,.,-5.2,1.8
CN(C)C1C(=O)C(C(N)=O)=C(O)C2(O)C(=O)C3=C(O)c4c(O)cccc4C(C)(O)C3C(O)C12 (centres undefined),100.0*,9.5,3.1,100.4*,-0.5,3.4
COc1ccccc1N=Nc1nc(-c2ccccc2)c(-c2ccccc2)[nH]1,-2.1,7.6,-2.9,-4.5,-1.8,-13.9
C=CCn1c(Sc2ncc([N+](=O)[O-])s2)n[nH]c1=O,89.4*,16.6,6.1,26.6,2.1,-21.9
C=CCC(CC(=O)N(CCO)Cc1ccccc1)C(=O)NC(C)COC(=O)C(CC=C)Cc1ccc(F)cc1 (centres undefined),3.0,.,.,6.6,.,.
CCc1ccc(Nc2n[n+](-c3ccccc3)c(-c3c(Cl)cccc3Cl)s2)cc1,100.1*,36.9,29.5,100.0*,7.2,11.6
O=C1/C(=C\c2cc([N+](=O)[O-])ccc2O)SC(=S)N1Cc1ccc(Cl)cc1,64.9,3.0,18.1,88.1*,4.6,0.3
